CYP2C19 activ – activators of human cytochrome P450 2C19 | P33261 | recombinant CYP2C19, luciferin-H EGE luminescence; stronger effect = higher value; 0 = fully inhibited enzyme, 1 = untreated enzyme | activation factor at 5 µM | 96,000 tested, under 10 active | AID 1025;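 active means activation factor of at least 2 at 5 µM in the primary screen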;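 further: 0 = wells with 2.5 mM tranylcypromine and 1 = vehicle-only wells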
CYP2C19 inhib – inhibitors of human CYP2C19. P33261. AID 778. actives 21% (n = 96,000). inhibition, % at 5 µM. CYP2C19 Supersomes, luciferin-H EGE luminescence, 30 min;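 active means CYP2C19 inhibition above a set limit at 5 µM in the primary screen, cut at about 50% in these data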;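 further: plate controls were negative control wells for no effect and 2.5 mM tranylcypromine positive control for full effect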
CYP2C9 inhib – human CYP2C9 inhibition | P11712 | CYP2C9 Supersomes, luciferin-H conversion, luminescence | inhibition, % at 5 µM | actives 20% (n = 96,000);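 active means blocking of liver enzyme CYP2C9 beyond about 50% at 5 µM, limit read from the data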
Target sequence (P11712 whole entry, looked up): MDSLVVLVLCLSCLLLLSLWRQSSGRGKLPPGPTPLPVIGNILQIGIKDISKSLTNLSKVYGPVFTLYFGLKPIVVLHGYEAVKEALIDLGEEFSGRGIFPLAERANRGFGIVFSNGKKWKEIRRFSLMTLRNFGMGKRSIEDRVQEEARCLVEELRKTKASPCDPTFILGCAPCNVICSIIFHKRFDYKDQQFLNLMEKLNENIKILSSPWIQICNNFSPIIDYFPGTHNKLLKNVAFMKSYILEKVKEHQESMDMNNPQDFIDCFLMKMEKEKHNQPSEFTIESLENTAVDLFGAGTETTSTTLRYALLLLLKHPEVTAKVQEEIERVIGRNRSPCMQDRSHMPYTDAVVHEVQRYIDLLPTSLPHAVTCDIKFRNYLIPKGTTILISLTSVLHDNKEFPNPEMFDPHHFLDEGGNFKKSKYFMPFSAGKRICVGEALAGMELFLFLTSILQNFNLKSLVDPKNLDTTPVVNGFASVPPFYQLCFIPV
PostGolgi ctrl – inhibits growth of the yeast control strain; efflux-deficient yeast background strain, growth absorbance A615, 16 h; inhibition, % at 10 µM; actives 5% (n = 98,000); AID 738
CYP2C9 activ – activators of human CYP2C9. P11712. recombinant CYP2C9, luciferin-H conversion, luminescence; stronger effect = higher value; factor 1 = untreated enzyme, 0 = blocked. activation factor at 5 µM. actives 1.4% (n = 96,000);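 active means activation factor of 2 or more for CYP2C9 at a 5 µM dose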;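 further: 0 = sulfaphenazole-blocked wells and 1 = vehicle-only wells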
PostGolgi yeast – growth inhibition of a yeast mutant, post-Golgi transport screen; AID 739; inhibition, % at 10 µM; actives 0.9% (n = 98,000); post-Golgi transport phenotypic cell assay;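 further: yeast cells grown in 1536-well plates; yeast grown about 18 h at 30C before absorbance read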
* = called active by the depositor; nt = not tested or not shown. Rows were chosen to be rich in hits. Some 32% of all compounds tested hit in one or more screens of this group. Unless noted, no stated cut-off is given here; in the data, active means inhibition above about 30%; inactive means the rest.

SMILES	CYP2C19 activ	CYP2C19 inhib	CYP2C9 inhib	PostGolgi ctrl	CYP2C9 activ	PostGolgi yeast
COc1ccc(C(=O)COC(=O)CCn2nnc(-c3cccs3)n2)cc1	1	1	-6	-1	1.1	2
CC(C)CNC(=O)c1ccccc1NC(=O)Nc1ccccc1	0.7	32	52*	0	0.5	-9
CCOC(=O)C1CCCN(C/C(O)=C(\C#N)c2nc(-c3ccc(Cl)cc3)cs2)C1 (centres undefined)	0.9	14	58*	8	0.4	-9
O=C(OCn1ncc(Cl)c(Cl)c1=O)c1ccc(C(F)(F)F)cc1	0.2	83*	22	68*	0.8	109*
CCOc1ccc(CC(=O)NNC(=S)Nc2ccccc2)cc1Br	0.5	53*	72*	-5	0.3	5
CC(=O)c1ccc(NC(=O)C(C)Sc2nnnn2C)cc1 (centres undefined)	0.8	19	0	9	1	8
CCOC(=O)NC(Nc1sc2c(c1C(N)=O)CCCC2)(C(=O)OCC)C(F)(F)F (centres undefined)	0.8	19	28	13	0.7	-9
O=C(NCc1ccco1)Oc1ccccc1	1.1	-7	-26	2	1.3	1
C=CCc1ccccc1OCCn1ccnc1	0.1	92*	85*	-5	0.1	1
c1ccc(-n2ncc3c(N4CCN(c5ccccn5)CC4)nc(N4CCOCC4)nc32)cc1	0.8	18	25	nt	0.8	nt
Cn1c(N)c(C(=O)CSc2nc3ccccc3n2-c2ccccc2)c(=O)n(C)c1=O	1.1	-9	4	nt	1	nt
CC(OC(=O)CNC(=O)c1ccc2c(c1)OCO2)C(=O)NCCC1=CCCCC1 (centres undefined)	0.4	63*	41	26	0.6	-2
O=C(CN1CCOCC1)Nc1ccc(S(=O)(=O)NC2CCCCC2)cc1	0.8	20	17	-9	0.8	12
CCc1cccc(NC(=O)c2ccc(NS(=O)(=O)c3c(C)noc3C)cc2)c1	0.9	7	51*	0	0.5	0
O=C1C(Nc2cccc(O)c2)=C(N2CCCCC2)C(=O)c2ccccc21	0.6	39	62*	-9	0.4	-6
Cc1ccc(C(=O)NCCSc2ccccc2)cc1S(=O)(=O)Nc1ccccc1	0.4	60*	73*	8	0.3	-9
CCN(CCCNC(=O)C1CCN(S(=O)(=O)c2c(C)[nH]c(=O)[nH]c2=O)CC1)c1cccc(C)c1	0.5	54*	50	7	0.5	-5
COc1ccc(-c2ccnc3nc(Sc4ncc(C(F)(F)F)cc4Cl)nn23)cc1	0.7	30	52*	40*	0.5	-7
CCCCCOc1ccc(NC(=O)C(=O)NCCCn2ccnc2)cc1	0.1	89*	83*	22	0.2	-4
CC(C)(C)c1ccc(/C([O-])=C(/C(=S)NCc2ccco2)[n+]2ccccc2)cc1	1	2	26	-3	0.7	-6
Cc1nnc(SCC(=O)Nc2ccc(N3CCOCC3)cc2)n1-c1ccccc1	0.9	9	30	-2	0.7	-6
CC(C)C(NC(=O)c1ccccc1)c1nnc(SCC(=O)Nc2nccs2)n1C (centres undefined)	1	2	9	-5	0.9	-4
COc1ccc(-c2nnc(SCC(=O)NC(C)c3ccccc3)o2)cc1OC (centres undefined)	0.4	62*	-10	2	1.1	15
CC(C)SCCCCOc1ccc2ccccc2c1	0.9	7	7	30	0.9	-4
CCCCOC(=O)c1ccc(NC(=O)c2ocnc2C)cc1	0.8	24	41	12	0.6	9
SMILES	CYP2C19 activ	CYP2C19 inhib	CYP2C9 inhib	PostGolgi ctrl	CYP2C9 activ	PostGolgi yeast
CCC(C)C(=O)N1CCCC(c2nc(-c3cccs3)no2)C1 (centres undefined)	0.9	14	-7	-5	1.1	-3
CC(C)CC(=O)N1CCN(C(=O)CCC2CCCC2)CC1	0.8	20	8	9	0.9	9
CCOc1ccccc1NC(=O)c1ccoc1C	0.9	10	-62	6	1.6	21
COc1ccc(/C=C2\CCCC3C2=NN(C(=O)c2scnc2C)C3c2ccc(OC)c(OC)c2)cc1OC (centres undefined)	1	-4	0	0	1	10
O=c1cc(C(F)(F)F)nc(-c2ccccc2)[nH]1	1	0	30	18	0.7	10
C=CCc1ccccc1OCCCCN1CCCC1	0.9	6	-11	3	1.1	-4
COc1cccc(NC(=O)CNC(=O)c2cccs2)c1	0.5	47	28	-12	0.7	-7
CCN(CC)c1ccc(/C=C(/C#N)c2nc3ccccc3[nH]2)c(OC(C)C)c1	0.5	48	74*	11	0.3	2
COCCCNC(=O)c1ccccc1NS(=O)(=O)c1ccc(C)cc1	0.3	74*	32	20	0.7	-6
CN1CCN(c2nc(-c3ccco3)cc(C(F)(F)F)n2)CC1	0.9	13	14	1	0.9	9
Cc1ccc(C(O)c2nc3ccccc3n2C(C)C)cc1 (centres undefined)	0.1	92*	48	9	0.5	13
COc1ccc(N2CCN(C(=O)c3cc4c(-c5ccc(Cl)cc5)nn(C)c4s3)CC2)cc1	0.8	23	64*	6	0.4	-3
Cc1ccc2c(c1)c1ncnc(N3CCN(c4ccccc4)CC3)c1n2C	0.9	10	16	53*	0.8	17
CCOC(=O)CSc1cc(CSc2ccccc2)nc(-c2ccccc2)n1	0.4	57*	30	0	0.7	-2
O=S(=O)(Nc1ccc2c(c1)CCC2)c1cccs1	0	99*	83*	15	0.2	-11
Fc1ccc(/C=C2\CCCC3=C2Nc2ncnn2C3c2ccc(F)cc2)cc1 (centres undefined)	0.9	6	15	81*	0.9	14
Cc1ccc(C(=O)/C=C/c2ccc3c(c2)OCO3)o1	0.5	54*	34	13	0.7	-9
CC(C)C(=O)Nc1ccc(Sc2ccc(F)cc2)cc1	0.6	38	24	19	0.8	0
O=C1c2ccccc2C(Nc2cccnc2)N1Cc1ccc2c(c1)OCO2 (centres undefined)	0.4	57*	29	-7	0.7	0
COC(=O)c1c(NC(=O)C2(C)Cc3ccccc3C(=O)O2)sc2c1CCCC2 (centres undefined)	0.4	60*	56*	14	0.4	-7

Compound activity deposited in PubChem BioAssay by several laboratories.
